# Reference: the supplement of paper PMC6992640
# Where a name gives a salt, the structure may show the parent alone.
# Legend:
# Assay in all cases: cell viability of combination (% of vehicle); higher = less cytotoxic
# Conditions in all cases: 1 µM; 72 h; partner dose: 10 nM
# [1] = test system: HCI01 (cells of a triple-negative basal-like breast cancer xenograft)
# Protocol: (§1)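 PDX cells were treated for 72 h with each drug at 1 µM plus carfilzomib (10 nM; 100 nM for WHIM2). Luciferase viability is expressed as percent of vehicle.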
# [2] = test system: UCD52 (cells of a triple-negative basal-like breast cancer xenograft)
# Protocol: as §1
# [3] = test system: WHIM30 (cells of a triple-negative basal-like breast cancer xenograft)
# Protocol: as §1
# [4] = test system: HCI01; remark: listed apart in the source
# Protocol: (§2)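 PDX cells were treated for 72 h with each drug at 1 µM plus afatinib (10 nM; 1 µM for WHIM30). Luciferase viability is expressed as percent of vehicle.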
# [5] = test system: UCD52; remark: listed apart in the source
# Protocol: as §2
# [6] = test system: WHIM2 (cells of a triple-negative basal-like breast cancer xenograft)
# Protocol: as §2
Structure (SMILES),cell viability of combination [1],cell viability of combination [2],cell viability of combination [3],cell viability of combination [4],cell viability of combination [5],cell viability of combination [6]
CO[C@H]1C[C@@H]2CC[C@@H](C)[C@@](O)(O2)C(=O)C(=O)N2CCCC[C@H]2C(=O)O[C@H]([C@H](C)C[C@@H]2CC[C@@H](OC(=O)C(C)(CO)CO)[C@H](OC)C2)CC(=O)[C@H](C)/C=C(\C)[C@@H](O)[C@@H](OC)C(=O)[C@H](C)C[C@H](C)/C=C/C=C/C=C/1C [Temsirolimus] + CC(C)C[C@H](NC(=O)[C@H](CCc1ccccc1)NC(=O)CN1CCOCC1)C(=O)N[C@@H](Cc1ccccc1)C(=O)N[C@@H](CC(C)C)C(=O)[C@@]1(C)CO1 [Carfilzomib],72.4,49.5,23.9,,,
C=C1C(=CC=C2CCCC3(C)C2CCC3C(C)CCCC(C)(C)O)CC(O)CC1O (stereo unspecified) [Calcitriol] + CC(C)C[C@H](NC(=O)[C@H](CCc1ccccc1)NC(=O)CN1CCOCC1)C(=O)N[C@@H](Cc1ccccc1)C(=O)N[C@@H](CC(C)C)C(=O)[C@@]1(C)CO1 [Carfilzomib],53.8,38.4,19.1,,,
N.N.O=C([O-])C1(C(=O)[O-])CCC1.[Pt+2] [Carboplatin] + CC(C)C[C@H](NC(=O)[C@H](CCc1ccccc1)NC(=O)CN1CCOCC1)C(=O)N[C@@H](Cc1ccccc1)C(=O)N[C@@H](CC(C)C)C(=O)[C@@]1(C)CO1 [Carfilzomib],81.2,70.6,22.9,,,
COC(=O)c1ccc2c(c1)NC(=O)C2=C(Nc1ccc(N(C)C(=O)CN2CCN(C)CC2)cc1)c1ccccc1 [Nintedanib (BIBF 1120)] + CC(C)C[C@H](NC(=O)[C@H](CCc1ccccc1)NC(=O)CN1CCOCC1)C(=O)N[C@@H](Cc1ccccc1)C(=O)N[C@@H](CC(C)C)C(=O)[C@@]1(C)CO1 [Carfilzomib],76.4,37.5,24.9,,,
CN(C)CC=CC(=O)Nc1cc2c(Nc3ccc(F)c(Cl)c3)ncnc2cc1OC1CCOC1 (stereo unspecified) [Afatinib (BIBW2992)] + CC(C)C[C@H](NC(=O)[C@H](CCc1ccccc1)NC(=O)CN1CCOCC1)C(=O)N[C@@H](Cc1ccccc1)C(=O)N[C@@H](CC(C)C)C(=O)[C@@]1(C)CO1 [Carfilzomib],63.1,26.2,12.3,,,
Cn1cnc2c(F)c(Nc3ccc(Br)cc3F)c(C(=O)NOCCO)cc21 + CC(C)C[C@H](NC(=O)[C@H](CCc1ccccc1)NC(=O)CN1CCOCC1)C(=O)N[C@@H](Cc1ccccc1)C(=O)N[C@@H](CC(C)C)C(=O)[C@@]1(C)CO1 [Carfilzomib],67.1,50.1,36.1,,,
CC1=C(C(=O)OC(C)C)C(c2cccc([N+](=O)[O-])c2)C(C(=O)OC2CN(C(c3ccccc3)c3ccccc3)C2)=C(N)N1 (stereo unspecified) [Azelnidipine] + CN(C)C/C=C/C(=O)Nc1cc2c(Nc3ccc(F)c(Cl)c3)ncnc2cc1O[C@H]1CCOC1 [Afatinib],,,,56.7,52.3,43
CCC(=C(c1ccccc1)c1ccc(OCCN(C)C)cc1)c1ccccc1.O=C(O)CC(O)(CC(=O)O)C(=O)O [Tamoxifen Citrate] + CC(C)C[C@H](NC(=O)[C@H](CCc1ccccc1)NC(=O)CN1CCOCC1)C(=O)N[C@@H](Cc1ccccc1)C(=O)N[C@@H](CC(C)C)C(=O)[C@@]1(C)CO1 [Carfilzomib],90.4,71.2,23.8,,,
CNC1CCC(c2ccc(Cl)c(Cl)c2)c2ccccc21.Cl (stereo unspecified) [Sertraline HCl] + CC(C)C[C@H](NC(=O)[C@H](CCc1ccccc1)NC(=O)CN1CCOCC1)C(=O)N[C@@H](Cc1ccccc1)C(=O)N[C@@H](CC(C)C)C(=O)[C@@]1(C)CO1 [Carfilzomib],72.1,61.1,11,,,
CC(NCCCc1cccc(C(F)(F)F)c1)c1cccc2ccccc12.Cl (stereo unspecified) [Cinacalcet HCl] + CC(C)C[C@H](NC(=O)[C@H](CCc1ccccc1)NC(=O)CN1CCOCC1)C(=O)N[C@@H](Cc1ccccc1)C(=O)N[C@@H](CC(C)C)C(=O)[C@@]1(C)CO1 [Carfilzomib],89.6,59.9,18.6,,,
Nc1ccc2cc3ccc([NH3+])cc3nc2c1.Nc1ccc2cc3ccc([NH3+])cc3nc2c1.O=S(=O)([O-])[O-] [Proflavine Hemisulfate] + CC(C)C[C@H](NC(=O)[C@H](CCc1ccccc1)NC(=O)CN1CCOCC1)C(=O)N[C@@H](Cc1ccccc1)C(=O)N[C@@H](CC(C)C)C(=O)[C@@]1(C)CO1 [Carfilzomib],78,94,11.2,,,
COc1cccc2c1C(=O)c1c(O)c3c(c(O)c1C2=O)C[C@@](O)(C(C)=O)C[C@@H]3O[C@H]1C[C@H](N)[C@H](O)[C@H](C)O1.Cl [Daunorubicin HCl] + CN(C)C/C=C/C(=O)Nc1cc2c(Nc3ccc(F)c(Cl)c3)ncnc2cc1O[C@H]1CCOC1 [Afatinib],,,,70.7,20.8,9.65
CCN(CC)CCNC(=O)c1c(C)[nH]c(C=C2C(=O)Nc3ccc(F)cc32)c1C.O=C(O)CC(O)C(=O)O [Sunitinib malate] + CC(C)C[C@H](NC(=O)[C@H](CCc1ccccc1)NC(=O)CN1CCOCC1)C(=O)N[C@@H](Cc1ccccc1)C(=O)N[C@@H](CC(C)C)C(=O)[C@@]1(C)CO1 [Carfilzomib],67.2,61.5,33.1,,,
CNCCC(Oc1cccc2ccccc12)c1cccs1.Cl (stereo unspecified) [Duloxetine HCl] + CC(C)C[C@H](NC(=O)[C@H](CCc1ccccc1)NC(=O)CN1CCOCC1)C(=O)N[C@@H](Cc1ccccc1)C(=O)N[C@@H](CC(C)C)C(=O)[C@@]1(C)CO1 [Carfilzomib],81.6,62.4,16.1,,,
COc1nc2ccc(Br)cc2cc1[C@@H](c1ccccc1)[C@@](O)(CCN(C)C)c1cccc2ccccc12 [Bedaquiline fumarate] + CN(C)C/C=C/C(=O)Nc1cc2c(Nc3ccc(F)c(Cl)c3)ncnc2cc1O[C@H]1CCOC1 [Afatinib],,,,52.9,91.2,49
CCCCCCCCCCCCCCCCOP(=O)([O-])OCC[N+](C)(C)C [Miltefosine] + CC(C)C[C@H](NC(=O)[C@H](CCc1ccccc1)NC(=O)CN1CCOCC1)C(=O)N[C@@H](Cc1ccccc1)C(=O)N[C@@H](CC(C)C)C(=O)[C@@]1(C)CO1 [Carfilzomib],75.2,71.6,22.7,,,
CC(C)C1=CC(=C2NNC(=O)N2c2ccc3c(ccn3C)c2)C(=O)C=C1O [Ganetespib (STA-9090)] + CN(C)C/C=C/C(=O)Nc1cc2c(Nc3ccc(F)c(Cl)c3)ncnc2cc1O[C@H]1CCOC1 [Afatinib],,,,49.1,30.9,29.1
Cl.Cl.O=C1c2c(O)ccc(O)c2C(=O)c2c(NCCNCCO)ccc(NCCNCCO)c21 [Mitoxantrone HCl] + CC(C)C[C@H](NC(=O)[C@H](CCc1ccccc1)NC(=O)CN1CCOCC1)C(=O)N[C@@H](Cc1ccccc1)C(=O)N[C@@H](CC(C)C)C(=O)[C@@]1(C)CO1 [Carfilzomib],74.1,30,5.21,,,
COc1cc2c(Oc3ccc(NC(=O)C4(C(=O)Nc5ccc(F)cc5)CC4)cc3F)ccnc2cc1OCCCN1CCOCC1 + CC(C)C[C@H](NC(=O)[C@H](CCc1ccccc1)NC(=O)CN1CCOCC1)C(=O)N[C@@H](Cc1ccccc1)C(=O)N[C@@H](CC(C)C)C(=O)[C@@]1(C)CO1 [Carfilzomib],75.8,32.5,22.4,,,
CCCCCCCCCCCC1=C(O)C(=O)C=C(O)C1=O [Embelin] + CC(C)C[C@H](NC(=O)[C@H](CCc1ccccc1)NC(=O)CN1CCOCC1)C(=O)N[C@@H](Cc1ccccc1)C(=O)N[C@@H](CC(C)C)C(=O)[C@@]1(C)CO1 [Carfilzomib],71.1,55.5,17.7,,,
CC(=O)C1(O)Cc2c(O)c3c(c(O)c2C(OC2CC(N)C(O)C(C)O2)C1)C(=O)c1ccccc1C3=O.Cl (stereo unspecified) [Idarubicin HCl] + CC(C)C[C@H](NC(=O)[C@H](CCc1ccccc1)NC(=O)CN1CCOCC1)C(=O)N[C@@H](Cc1ccccc1)C(=O)N[C@@H](CC(C)C)C(=O)[C@@]1(C)CO1 [Carfilzomib],187,21.1,5.43,,,
CC[C@@H]1/C=C(\C)C[C@H](C)C[C@H](OC)[C@H]2O[C@@](O)(C(=O)C(=O)N3CCCC[C@H]3C(=O)O[C@H](/C(C)=C/[C@@H]3CC[C@H](Cl)[C@H](OC)C3)[C@H](C)[C@@H](O)CC1=O)[C@H](C)C[C@@H]2OC [Pimecrolimus] + CC(C)C[C@H](NC(=O)[C@H](CCc1ccccc1)NC(=O)CN1CCOCC1)C(=O)N[C@@H](Cc1ccccc1)C(=O)N[C@@H](CC(C)C)C(=O)[C@@]1(C)CO1 [Carfilzomib],95.7,49.2,11.7,,,
